Screening results: PubChem BioAssay, University of Kansas High Throughput Screening Laboratory
The sample as a whole holds a higher share of hits than the screen did.
mHTT CaM bind: mHTT-calmodulin interaction abrogation. P42858. AlphaScreen His-mHTT/GST-CaM binding, luminescence. inhibition, % at 15 µM. 190,000 tested, 3.6% active
Target sequence (P42858 whole entry, looked up, change not shown): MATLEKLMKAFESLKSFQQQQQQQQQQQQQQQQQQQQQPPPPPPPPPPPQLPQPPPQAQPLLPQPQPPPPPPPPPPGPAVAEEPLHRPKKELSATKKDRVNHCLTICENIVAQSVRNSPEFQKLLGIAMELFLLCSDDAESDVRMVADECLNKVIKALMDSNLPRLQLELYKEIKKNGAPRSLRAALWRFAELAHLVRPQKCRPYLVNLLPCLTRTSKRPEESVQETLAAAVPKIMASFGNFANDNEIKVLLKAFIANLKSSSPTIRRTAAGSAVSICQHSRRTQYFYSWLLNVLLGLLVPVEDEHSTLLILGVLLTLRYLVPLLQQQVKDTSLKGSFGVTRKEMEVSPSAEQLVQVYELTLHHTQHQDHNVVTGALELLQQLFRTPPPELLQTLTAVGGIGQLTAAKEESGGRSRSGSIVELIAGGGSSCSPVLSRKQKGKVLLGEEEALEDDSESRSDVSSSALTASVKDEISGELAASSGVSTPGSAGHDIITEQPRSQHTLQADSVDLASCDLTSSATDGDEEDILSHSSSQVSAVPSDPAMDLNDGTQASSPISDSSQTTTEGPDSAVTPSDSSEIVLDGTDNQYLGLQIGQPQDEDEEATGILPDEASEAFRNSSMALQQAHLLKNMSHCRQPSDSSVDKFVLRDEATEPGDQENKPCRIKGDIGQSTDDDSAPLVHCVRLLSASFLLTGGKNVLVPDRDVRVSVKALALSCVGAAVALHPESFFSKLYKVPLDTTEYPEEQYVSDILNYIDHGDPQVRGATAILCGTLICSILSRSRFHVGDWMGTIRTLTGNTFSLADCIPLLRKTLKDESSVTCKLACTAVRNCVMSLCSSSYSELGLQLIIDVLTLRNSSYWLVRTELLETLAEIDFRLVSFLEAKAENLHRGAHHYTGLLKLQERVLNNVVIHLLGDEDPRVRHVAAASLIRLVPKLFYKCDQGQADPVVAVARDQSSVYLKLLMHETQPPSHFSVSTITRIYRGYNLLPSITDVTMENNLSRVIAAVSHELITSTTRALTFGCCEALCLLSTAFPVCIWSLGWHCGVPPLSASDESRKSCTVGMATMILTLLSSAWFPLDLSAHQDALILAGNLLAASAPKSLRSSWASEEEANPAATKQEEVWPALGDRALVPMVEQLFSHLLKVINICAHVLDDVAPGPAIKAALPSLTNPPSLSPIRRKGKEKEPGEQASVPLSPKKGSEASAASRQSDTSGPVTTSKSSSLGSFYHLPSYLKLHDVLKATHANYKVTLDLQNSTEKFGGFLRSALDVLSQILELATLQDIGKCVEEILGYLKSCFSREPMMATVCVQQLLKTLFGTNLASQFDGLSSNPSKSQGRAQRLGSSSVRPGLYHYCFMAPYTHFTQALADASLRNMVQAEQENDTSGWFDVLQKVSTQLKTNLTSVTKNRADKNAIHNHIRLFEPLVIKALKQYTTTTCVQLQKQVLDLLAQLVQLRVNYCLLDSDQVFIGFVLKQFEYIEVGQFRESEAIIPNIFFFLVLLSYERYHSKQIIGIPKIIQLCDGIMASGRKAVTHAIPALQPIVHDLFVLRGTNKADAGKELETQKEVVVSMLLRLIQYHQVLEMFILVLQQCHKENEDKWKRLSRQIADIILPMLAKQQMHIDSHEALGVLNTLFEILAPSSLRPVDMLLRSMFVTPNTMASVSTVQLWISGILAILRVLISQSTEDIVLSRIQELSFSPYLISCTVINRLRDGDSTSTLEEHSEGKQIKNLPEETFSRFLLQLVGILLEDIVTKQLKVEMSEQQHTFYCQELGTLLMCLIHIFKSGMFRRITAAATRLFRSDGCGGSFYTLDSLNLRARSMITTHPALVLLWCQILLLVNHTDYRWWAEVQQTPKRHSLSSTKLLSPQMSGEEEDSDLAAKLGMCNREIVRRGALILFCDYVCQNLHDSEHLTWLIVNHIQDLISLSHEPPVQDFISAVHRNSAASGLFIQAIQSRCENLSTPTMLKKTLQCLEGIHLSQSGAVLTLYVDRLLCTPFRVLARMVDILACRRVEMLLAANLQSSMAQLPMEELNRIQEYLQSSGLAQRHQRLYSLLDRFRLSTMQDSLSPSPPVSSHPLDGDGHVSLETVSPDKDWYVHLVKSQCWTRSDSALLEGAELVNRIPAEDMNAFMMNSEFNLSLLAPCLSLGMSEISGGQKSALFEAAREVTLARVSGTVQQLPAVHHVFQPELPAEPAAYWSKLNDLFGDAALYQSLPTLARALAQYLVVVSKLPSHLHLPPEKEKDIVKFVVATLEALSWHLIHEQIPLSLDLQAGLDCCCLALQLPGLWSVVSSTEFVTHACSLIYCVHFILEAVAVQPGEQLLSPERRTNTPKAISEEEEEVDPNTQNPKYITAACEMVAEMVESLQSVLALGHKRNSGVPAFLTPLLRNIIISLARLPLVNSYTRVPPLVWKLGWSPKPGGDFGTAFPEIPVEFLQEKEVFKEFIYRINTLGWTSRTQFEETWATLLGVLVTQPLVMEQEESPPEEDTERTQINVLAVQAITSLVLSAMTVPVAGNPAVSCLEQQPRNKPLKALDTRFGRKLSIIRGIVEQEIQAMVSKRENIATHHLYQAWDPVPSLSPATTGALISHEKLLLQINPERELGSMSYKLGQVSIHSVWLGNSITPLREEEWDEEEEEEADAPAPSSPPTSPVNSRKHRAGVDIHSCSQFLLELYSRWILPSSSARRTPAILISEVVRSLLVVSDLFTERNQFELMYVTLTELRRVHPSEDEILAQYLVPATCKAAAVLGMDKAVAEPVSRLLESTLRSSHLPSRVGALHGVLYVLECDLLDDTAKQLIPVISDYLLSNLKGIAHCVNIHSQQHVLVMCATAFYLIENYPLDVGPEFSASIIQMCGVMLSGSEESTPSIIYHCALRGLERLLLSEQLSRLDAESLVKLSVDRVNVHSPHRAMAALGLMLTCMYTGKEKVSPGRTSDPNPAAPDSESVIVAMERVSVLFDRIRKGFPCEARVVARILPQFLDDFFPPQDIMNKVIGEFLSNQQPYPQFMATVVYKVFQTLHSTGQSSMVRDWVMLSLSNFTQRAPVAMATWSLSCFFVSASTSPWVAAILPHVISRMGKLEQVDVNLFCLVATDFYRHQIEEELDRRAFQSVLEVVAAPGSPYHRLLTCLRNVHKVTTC
Pf apPOL inh: Pf-apPOL DNA polymerase inhibition; 210,000 tested, 0.25% active; AID 1794808; Recombinant Pf-apPOL, molecular beacon fluorescence, 1.5 h; inhibition, % at 10 µM
Numbers stand for hits. Cut-off read from the data, not from the text of the source: active = inhibition above about 50%; inactive = the rest.

For CCN(Cc1ccncc1)C(=O)c1ccc(-c2ccc(F)cc2)s1 the results were mHTT CaM bind inactive and Pf apPOL inh inactive.
O=C(c1ccc(Cl)c(Cl)c1)N1CCC2(CC1)OCCS2 was read as mHTT CaM bind inactive and Pf apPOL inh inactive.
O=[N+]([O-])c1c(Cl)cc(O)c2c1C1C=CCC1C(c1ccc(Br)cc1)N2 (stereo unspecified) was read as mHTT CaM bind 98.0 and Pf apPOL inh inactive.
`Nc1c(C(=O)Nc2ccc(Cl)c(Cl)c2)sc2nc3c(cc12)CCC3` gave mHTT CaM bind inactive and Pf apPOL inh inactive.
Screening CC(C)c1cc(Nc2ccc(S(N)(=O)=O)cc2)cc(C(C)C)c1O returned mHTT CaM bind inactive and Pf apPOL inh inactive.
`CCc1nc(CC)n2ccn(Cc3cccnc3)c(=O)c12` gave mHTT CaM bind inactive and Pf apPOL inh inactive.
`CC1C(C#N)=C(N)SC(N)=C1C#N` gave mHTT CaM bind 98.5 and Pf apPOL inh inactive.
Screening CCN(CC)CCC(c1cc(OC)c(OC)c(OC)c1)c1c(OC)cc(OC)c2ccc(=O)oc12 (stereo unspecified) returned mHTT CaM bind inactive and Pf apPOL inh inactive.
For Cc1ccc(OCc2nc(-c3ccc([N+](=O)[O-])cc3)no2)c(Br)c1 the results were mHTT CaM bind inactive and Pf apPOL inh inactive.
`CC1=C(/C=C/c2ccc(Cl)cc2Cl)C(=O)c2ccccc2C1=O` gave mHTT CaM bind 67.8 and Pf apPOL inh inactive.
`CCOc1ccc(C2C(C(=O)Nc3ccc(Cl)cc3)=C(C)Nc3ncnn32)cc1OC` (stereo unspecified) gave mHTT CaM bind inactive and Pf apPOL inh inactive.
For CC(=O)N1CCc2sc(C(=O)N3CCN(c4ccccc4F)CC3)cc2C1 the results were mHTT CaM bind inactive and Pf apPOL inh inactive.
For CC(C)c1ccc(NC(=O)CSc2ncnc(N)n2)cc1 the results were Pf apPOL inh inactive.
Cc1ccccc1S(=O)(=O)N1CCC2(CC1)NCCN=C2NCc1cccc(F)c1 was read as mHTT CaM bind inactive and Pf apPOL inh inactive.
CCCN(C)C(=O)c1ccc2c(c1)Sc1ncccc1C(=O)N2C(C)C was read as mHTT CaM bind inactive and Pf apPOL inh inactive.
COc1ccc2c(c1)-c1cc(Cl)ccc1S(=O)(=O)N2C(C)=O was read as mHTT CaM bind 87 and Pf apPOL inh inactive.
Screening CS(=O)(=O)N(CC(=O)Nc1ccc2c(c1)OCCO2)c1ccc(Oc2ccccc2)cc1 returned mHTT CaM bind inactive and Pf apPOL inh inactive.
Screening NC(=O)Cc1nc(-c2ccccn2)n[nH]1 returned mHTT CaM bind 99.2 and Pf apPOL inh inactive.
Screening COc1ccc(C=C2Oc3c(ccc4c3CN(Cc3ccccn3)CO4)C2=O)cc1 returned mHTT CaM bind 100 and Pf apPOL inh inactive.
CCOc1cc(-c2ccc(OCc3ccccc3)c(OC)c2)cc(=O)c2c(C)oc(C)c12 was read as mHTT CaM bind 70.0 and Pf apPOL inh inactive.
`O=C(c1ccncc1)N1CCc2c(nc3cc(-c4ccccc4Cl)[nH]n3c2=O)C1` gave mHTT CaM bind inactive and Pf apPOL inh inactive.
Screening O=C(Nc1ccc(F)cc1)C1CC(=O)N(CCc2c[nH]c3ccc(F)cc23)C1 (stereo unspecified) returned mHTT CaM bind inactive and Pf apPOL inh inactive.
For COc1ccc(-n2c(C)cc(/C=C/[N+](=O)[O-])c2C)cc1Cl the results were mHTT CaM bind 75 and Pf apPOL inh inactive.
`O=C(NCC1CCCO1)C1CCN(c2nc3cccnc3s2)CC1` (stereo unspecified) gave mHTT CaM bind inactive and Pf apPOL inh inactive.
O=C(Nc1ccccc1)C(Cc1c[nH]c2ccccc12)NC(=O)C(c1ccccc1)c1ccccc1 (stereo unspecified) was read as mHTT CaM bind 89.0 and Pf apPOL inh inactive.
Screening COCCNC(=O)C1(C)CCC(=O)N1Cc1ccc(Cl)cc1 (stereo unspecified) returned mHTT CaM bind inactive and Pf apPOL inh inactive.
`Cc1nc2sc(C)c(C)n2c(=O)c1NC(=O)c1cccs1` gave mHTT CaM bind inactive and Pf apPOL inh inactive.
O=c1[nH]c2ccc(Br)cc2c(-c2ccccc2)c1C1=NNC(c2ccco2)C1 (stereo unspecified) was read as mHTT CaM bind 100 and Pf apPOL inh inactive.
Screening O=C(Nc1nc(-c2ccccn2)cs1)c1sc2ccccc2c1Cl returned mHTT CaM bind 100.0 and Pf apPOL inh inactive.
`COc1ccc(Cl)cc1C(=O)Nc1cccc(NC(C)=O)c1` gave mHTT CaM bind inactive and Pf apPOL inh inactive.
For CCN1CCCC1CNC(=O)Cc1cn(C)c2ccccc12 (stereo unspecified) the results were mHTT CaM bind inactive and Pf apPOL inh inactive.
For COc1ccc(Cl)cc1N1C(=O)CSC1c1ccccc1F (stereo unspecified) the results were mHTT CaM bind inactive and Pf apPOL inh inactive.
`OCCCn1c(-c2ccc(F)cc2)csc1=Nc1ccc(Cl)cc1` gave mHTT CaM bind 87 and Pf apPOL inh inactive.
Screening COc1ccccc1C1NC(=O)NC(C)=C1C(=O)Nc1ccc(F)c(F)c1 (stereo unspecified) returned mHTT CaM bind inactive and Pf apPOL inh inactive.
For CCC[C@H]1[C@@H](NC(=O)c2ccc(Cl)c(C(F)(F)F)c2)CC[C@@]23CCCN2C(=O)CCC[C@@H]13 the results were mHTT CaM bind 96 and Pf apPOL inh inactive.
COc1ccc(CNC(=O)CCC2CCCN(c3cc(NC4CC4)ncn3)C2)cc1 (stereo unspecified) was read as mHTT CaM bind inactive and Pf apPOL inh inactive.
O=[N+]([O-])c1ccccc1/C=C/CN1CCN(c2cccc(Cl)c2)CC1 was read as mHTT CaM bind 59 and Pf apPOL inh inactive.
Screening COc1ccccc1-c1nc(C2CCN(C(=O)Cc3cccc4ccccc34)CC2)no1 returned mHTT CaM bind inactive and Pf apPOL inh inactive.
`O=C1C(=O)N(c2ncccn2)C(c2ccc(F)cc2)C1=C(O)c1ccc(F)cc1` (stereo unspecified) gave mHTT CaM bind inactive and Pf apPOL inh inactive.
`CC(=O)c1cccc(NC(=O)N2CC3CC(NS(=O)(=O)c4ccccc4)C2C3)c1` (stereo unspecified) gave mHTT CaM bind inactive and Pf apPOL inh inactive.
For O=C(c1ccc(N2CCNC(c3ccccc3)C2)nc1)N1CCc2ccccc2C1 (stereo unspecified) the results were mHTT CaM bind 71 and Pf apPOL inh inactive.
Screening O=C(Nc1ccc(Cl)cc1)/C(=C1\Nc2ccc([N+](=O)[O-])cc2N1)[N+](=O)[O-] returned mHTT CaM bind inactive and Pf apPOL inh inactive.
For CC(=O)c1cccc(NS(=O)(=O)c2ccc3[nH]c4c(c3c2)CCCC4)c1 the results were mHTT CaM bind 84 and Pf apPOL inh inactive.
`N#CC1=C(N)OC2=C(CCC/C2=C\c2cccs2)C1c1cccs1` (stereo unspecified) gave mHTT CaM bind inactive.
Screening O=C(OCc1cc(-c2ccccc2)on1)C1CC(=O)N(c2ccccc2)C1 (stereo unspecified) returned mHTT CaM bind inactive and Pf apPOL inh inactive.
For COc1ccc(NC(=O)CN2CCN(C3c4ccccc4-c4ccccc43)CC2)cc1Cl the results were mHTT CaM bind inactive and Pf apPOL inh inactive.
COc1ccccc1N1CCN(C(=O)C2CCCC2)C(C)C1=O (stereo unspecified) was read as mHTT CaM bind inactive and Pf apPOL inh inactive.
`CCC(C)NC(=O)CSc1nc2ccsc2c(=O)n1-c1ccc(Br)cc1` (stereo unspecified) gave mHTT CaM bind inactive and Pf apPOL inh inactive.
For c1ccc(CCCN2CCN(Cc3ccco3)CC2)cc1 the results were mHTT CaM bind inactive and Pf apPOL inh inactive.
For Cc1ccccc1C1CCCN1C(=O)c1cc(-c2ccc3c(c2)OCO3)on1 (stereo unspecified) the results were mHTT CaM bind inactive and Pf apPOL inh inactive.
